Source: PubChem (National Center for Advancing Translational Sciences (NCATS))
The list is not random: actives were taken first. Their share in the collection is about 5.7%.
TGFb inhibitor – qHTS for Inhibitors of TGF-b; HepG2 CAGA-GFP TGF-b/SMAD3 reporter, GFP fluorescence, 18 h; TGF-beta stimulated, 500 pg/mL final; Potency, µM (highest dose often 46.1 µM), without a hit: at the top dose activity, negative = inhibition, most hits filed as inhibitors; hit rate 1.2% among 410,000; also: potency is read from the fitted curve at half-maximal effect; % is scaled to controls: 0 for no effect and ±100 for the full control effect; nearly all actives have a fitted effect of over 65% in size
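TGF-beta reporter screen: HEPG2 CAGA-GFP, 1% FBS, 500 pg/mL TGF-beta final, 18 h; per-cell GFP summed per well; curves fitted and categorized by class.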
HepG2 viability – qHTS for Inhibitors of TGF-b: Cytotox Counterscreen; hit rate 0.76% among 410,000; Potency, µM (titrated, usually from 46.1 µM), for inactives: at the top dose activity change, negative = cytotoxicity, usual class: cytotoxic; HepG2 CAGA-GFP viability, ATP luminescence, 18 h; AID 588856, 2011; also: potency is read from the fitted curve at half-maximal effect
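CellTiter-Glo luminescence gave cytotoxicity after 18 hours at 37 degrees C. The cells were HepG2 CAGA-GFP in 1% FBS DMEM, stimulated with 500 pg/mL TGF-beta after compound addition. %Activity was normalised to no-cell wells (complete cell-killing) and DMSO (no toxicity), and curves were fitted and classified.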
ATXN2 expr inh – Primary qHTS for Inhibitors of ATXN expression | HEK-293 ATXN2-luciferase reporter, luminescence, 24 h | Potency, µM (series often up to 57 µM), for inactives: at the top dose activity change, negative = inhibition, actives largely listed as inhibitors | hit rate 0.72% among 360,000 | AID 1745845, 2022; also: potency is read from the fitted curve at half-maximal effect; % is scaled to controls: 0 for no effect and ±100 for the full control effect; nearly all actives have a fitted effect of over 55% in size
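qHTS (up to 57 uM final) was run with 24 h compound exposure of reporter cells at 37 °C. Each well was multiplexed: SteadyGlo luminescence measured ATXN2-luciferase expression after a fluorogenic Gly-Phe-AFC viability readout (25 uM final).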
ATXN viability – Viability Counterscreen for Primary qHTS for Inhibitors of ATXN expression; Potency, µM (doses to about 56.7 µM), usual class: cytotoxic; S2 cells (HEK-293 line with an ATXN2-luciferase reporter) viability, CellTiter-Fluor protease fluorescence, 24 h; hit rate 0.49% among 400,000; also: potency is read from the fitted curve at half-maximal effect; nearly all actives have a fitted effect of over 40% in size
IL1B secr inh – qHTS for Inhibitors of Inflammasome Signaling: IL-1-beta AlphaLISA Primary Screen. THP-1 LPS/ATP IL-1B secretion, AlphaLISA, 16 h; stronger effect = lower value. activity change, % at 57.5 µM. hit rate 4.7% among 360,000. AID 743279, 2014; in the data active = activity change below about -50%; inconclusive = mostly about -30% to -49%; also: % is scaled to controls: 0 for no effect and ±100 for the full control effect
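THP-1 cells pretreated 1 hr with compounds (up to 57.5 uM final), then stimulated with LPS (250 ng/mL final) plus ATP (1.25 mM final); secreted IL-1B measured by AlphaLISA after 16 hr, decreased signal indicating inhibition.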
* = called active by the depositor; i = inactive; ? = inconclusive; . = no result given. Unless noted, calls follow the shape of the dose curve; as a rule, active = well fitted curve in the direction sought with a large enough effect; inconclusive = small, poorly fitted or top-dose-only effect, or another doubt; inactive = no such curve, though single readings can be large; an effect the other way counts as inactive or inconclusive.

SMILES	TGFb inhibitor	HepG2 viability	ATXN2 expr inh	ATXN viability	IL1B secr inh
CCOc1ccc(CCN2C(=S)N([C@@H](CC(C)C)CN3CCCC3CN3C(=S)NC[C@@H]3CC(C)C)C[C@@H]2Cc2ccc(O)cc2)cc1 (stereo partly specified)	?	-12.7%	?	?	?
COc1cc(NC(=O)c2cc(-c3cccc(OC)c3)n[nH]2)cc(OC)c1	25.4%	-24.6%	-23.1%	?	.
CCOc1ccc(C(=O)c2cn(CC(=O)Nc3ccc4c(c3)OCCO4)c3ccc(F)cc3c2=O)cc1	9.5%	-4.0%	3.4%	i	.
CC(=O)[C@@]1(O)CCC2C3C=CC4=CC(=O)CC[C@]4(C)C3CC[C@@]21C (stereo partly specified)	2.5%	-5.0%	.	?	11.7
CCOC(=O)[C@]12CCC=C1N(Cc1cccc3ccccc13)C(=O)[C@H](CC(=O)NCc1ccccc1)C2	.	.	0.0%	?	0.0
Cc1ccc(N)cc1O	?	-38.4%	?	?	55.1
Cc1ccc(NC(=O)c2nc(S(=O)(=O)Cc3ccccc3F)ncc2Cl)cc1C	?	-58.8%	.	.	.
CCCCCCCn1c(=N)n(CC(=O)c2ccco2)c2ccccc21	?	-92.1%	?	?	-80.2*
Cc1cccc(S(=O)(=O)Nc2ccc(-c3nc4ccc(C)cc4s3)cc2)c1	12.6µM*	-62.1%	85.3%	i	-12.1
CC1(C)CC(=O)C(C(C2=C(O)CC(C)(C)CC2=O)c2cccc(O)c2)C(=O)C1 (stereo unspecified)	-22.4%	-1.1%	-7.5%	i	13.2
C[C@@H]1CN([C@@H](C)CO)C(=O)c2cc(NS(=O)(=O)c3cccs3)ccc2O[C@H]1CN(C)Cc1ccc(C(F)(F)F)cc1	?	-18.4%	?	?	-63.3*
NCCOc1ccccc1-c1ccccc1	-0.4%	-10.3%	-8.5%	i	-2.4
OC1(c2ccc(Cl)c(Cl)c2)C[n+]2ccccc2N1Cc1ccccc1 (stereo unspecified)	?	-89.6%	35.5µM*	.	-84.9*
C=C1C(=O)OC2C=C(CO)C3OC3C3OC3(C)CC(OC(=O)/C(=C/C)COC(C)=O)C12 (stereo unspecified)	?	-66.1%	?	.	-101.3*
C[C@@H]1C[C@H]2C3C[C@H](F)C4=CC(=O)C=CC4(C)[C@@]3(F)[C@@H](O)CC2(C)[C@@]1(O)C(=O)COC(=O)C(C)(C)C (stereo partly specified)	.	.	.	i	.
CCCCNC(=S)N(C)/N=C/c1c(F)c(F)c(F)c(F)c1F	2.8%	-7.5%	-28.4%	?	-104.3*
COc1ccc(CN2C(=O)C(CC(=O)NCc3cccc4ccccc34)CC(C(=O)N(C(C)C)C(C)C)=C2C)cc1 (stereo unspecified)	?	-65.7%	?	?	-69.8*
Cc1ccc(NC(=O)CNc2cccc(Br)c2)cc1S(=O)(=O)N1CCOCC1	?	-21.1%	?	i	-51.9*
COc1ccc(CNC(=O)c2cnn3c(C)c(Cc4ccc(F)cc4)c(C)nc23)cc1	-0.2%	-8.9%	2.8%	i	.
CCn1c(SCC(=O)Nc2ccc(Cl)cc2)nc2nc3c(cc2c1=O)CCCC3	-5.3%	-5.2%	-24.3%	i	-64.0*
CC(=O)c1ccc(-c2cccc(C3C4C=CCCC4(C)C(=O)N3Cc3ccccc3)c2)cc1 (stereo unspecified)	17.8µM*	-19.0%	.	.	.
Cc1ccc(NC(=O)CN2CCSc3ccc(S(=O)(=O)N4CCCC4)cc32)cc1C	?	0.0%	-33.4%	14.1µM*	.
CCN1CCc2c(sc(NC(=O)c3ccc(S(=O)(=O)N(CC)c4ccccc4)cc3)c2C(N)=O)C1	96.1%	-55.1%	-19.8%	i	-95.8*
CCc1ccc(S(=O)(=O)c2cn(C)c3cc(N4CCC(C)CC4)c(F)cc3c2=O)cc1	-10.4%	-1.5%	.	.	.
Cc1cc(C)cc(NC(=O)CSc2nc(-c3ccccc3)c3cc(F)ccc3n2)c1	0.3%	-4.6%	.	.	.
CN1C[C@@H]2[C@@H]3C(=O)N(Cc4ccccc4)C(=O)[C@@H]3[C@](Cc3ccccc3)(C1=O)N2C(=O)c1ccc(C(C)(C)C)cc1	?	-13.4%	?	.	-88.5*
COc1ccccc1NC(=O)c1ccc(-c2nc(COc3ccc(C)cc3)c(C)o2)cc1	-19.4%	-20.5%	0.7%	i	.
Cc1ccccc1OCCN1CCC(Cc2ccccc2)CC1	-22.7%	-46.5%	.	?	-9.7
